Sampled rows, rich in hits. Any-hit rate of the full collection: about 11%.
HP1b chromo inh – blocks HP1-beta chromodomain binding to methylated histone tails | AID 540317 | Potency, µM (series often up to 114 µM), without a hit: at the highest dose activity change, negative = inhibition, usual class: inhibitors | AlphaScreen HP1-beta / biotin-H3K9me3 peptide binding | P83916 | 390,000 tested, 0.56% active; note: nearly all actives have a fitted effect of over 70% in size
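HP1-beta protein (50 nM final) preincubated 30 min at room temperature with biotinylated H3(1-18)K9me3 peptide (50 nM) in PBS pH 7.4, 0.01% Tween-20, then compound added for 30 min. AlphaScreen streptavidin donor/nickel chelate acceptor beads (10 ug/mL final), 30 min dark, luminescence read.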
G9a inh – inhibitors of human histone lysine methyltransferase G9a | Q96KQ7 | G9a H3K9 monomethylation, AlphaScreen, 2 h | Potency, µM (series often up to 102 µM), for the others: at the highest dose activity, negative = inhibition, hits mostly inhibitors | 350,000 tested, 8.8% active | AID 504332; note: % is set by controls: 0 for no effect and ±100 for the full control effect; nearly all actives have a fitted effect of over 75% in size
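Readings reflect AlphaScreen signal from monomethyl-H3K9 antibody detection. HMT at 20 nM; substrate b-H3K9 500 nM; cofactor SAM 20 uM; 2 h RT reaction; compounds tested as titrations in qHTS with 15 min preincubation.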
BAZ2B block – BAZ2B (human) inhibition; AlphaScreen BAZ2B-H3K14Ac peptide displacement; Potency, µM (top dose mostly 114 µM), inactives show at the top dose activity change, negative = inhibition, hits mostly inhibitors; 360,000 tested, 4.4% active; note: % is set by controls: 0 for no effect and ±100 for the full control effect; nearly all actives have a fitted effect of over 60% in size
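Inhibition is scored as reduced AlphaScreen emission. The BAZ2B/b-H3(5-23)K14Ac complex (50 nM each) in PBS pH 7.4, 0.01% Tween-20 meets compound (up to 110 uM) for 30 min at RT before bead addition.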
L3MBTL1 block – L3MBTL1 (human) inhibition. Q9Y468. AlphaScreen L3MBTL1–H3K9me1 peptide binding. Potency, µM (highest dose often 57.1 µM), inactives show at the top dose activity, negative = inhibition, hits mostly inhibitors. 230,000 tested, 0.66% active; note: % is set by controls: 0 for no effect and ±100 for the full control effect; nearly all actives have a fitted effect of over 60% in size
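Displacement of a biotinylated histone H3(1-15) peptide monomethylated at Lys9 (75 nM) from L3MBTL1 (50 nM) was measured by AlphaScreen after a 30 min room-temperature compound incubation; cefsulodin titration served as intraplate control.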
JMJD2A Tudor inh – JMJD2A Tudor domain (human) inhibition; O75164; AlphaScreen JMJD2A-Tudor / H3K4me3 peptide binding; Potency, µM (highest dose often 114 µM), for the others: at the top dose activity change, negative = inhibition, hits mostly inhibitors; 390,000 tested, 4.4% active; AID 504339; note: % is set by controls: 0 for no effect and ±100 for the full control effect; nearly all actives have a fitted effect of over 50% in size
Numbers without * were called inactive; ? = inconclusive; nt = no result given; ! = not active in a repeat; [ ] = remark or other dose. Calls come from the whole dose curve; as a rule, active = well fitted inhibition curve with a large enough effect; inconclusive = small, poorly fitted or top-dose-only effect; inactive = no such curve, though single readings can be large or run the other way. Potency is the fitted concentration of half-maximal effect.

SMILES	HP1b chromo inh	G9a inh	BAZ2B block	L3MBTL1 block	JMJD2A Tudor inh
COc1ccc(OCC(O)CN2CCN(c3ccc(OC)cc3)CC2)cc1 (centres undefined)	3%	32µM*	-17%	nt	?
CN(C)CCCn1cc(C2=C(c3c[nH]c4ccccc34)C(=O)NC2=O)c2ccccc21	nt	14µM*	nt	nt	nt
COc1ccc(CN2CCc3c(c(=O)n4ncc(C(=O)N5CCN(c6ccccc6F)CC5)c4n3C)C2)cc1	23%[57 µM]	-10%[59 µM]	-16%	nt	-12%
COc1ccc(OCC(=O)NNC(=O)c2cccnc2)cc1	32%	-70%[2.33 µM]	?	30%	-9%
O=C(OCC#CCSc1nnc(-c2cccc3ccccc23)o1)c1ccco1	54%	21%[0.501 µM]	79µM*!	?	7%
CCNc1nc(NCC)nc(C(=O)NN)n1	57%	8%[59 µM]	2.8µM*	4µM*	40µM*
Cc1ccccc1-n1nnnc1SC(C)C(=O)Nc1ccc(N2CCN(C)CC2)cc1 (centres undefined)	-1%	-8%[12.7 µM]	?	nt	?
COc1cc(-c2cc(N)n(S(=O)(=O)c3ccccc3)n2)cc(OC)c1OC	9%	4%	5%	nt	-32%
Cc1ccc(CN2C(=O)N(c3ccc(F)cc3)C(=O)C2CC(=O)Nc2ccc(Cl)cc2)cc1 (centres undefined)	48%	10%[59 µM]	1%	nt	-6%
COc1ccc(CN=C2NN=C(c3cccc(OC)c3)CS2)cc1	2%	?	?	?	-31%
O=C1c2sc3nc4ccccc4n3c2C(=O)N1c1ccccc1Cl	?	1.4µM*	?	nt	-25%
COc1ccc2c(c1)OC[C@H]1[C@H]2N2C(=O)CN(CCc3c[nH]c4ccccc34)C(=O)[C@@]2(C)[C@H]1c1ccccc1	13%	-10%[0.501 µM]	-27%	-7%	-32%
c1ccc(-c2ccccc2OCCCCn2ccnc2)cc1	40µM*	nt	50µM*	-7%	20µM*
O=Cc1cn(CCC(=O)O)nc1-c1cccc(Cl)c1	14%	-41%	-22%	3%[11.4 µM]	-6%
Cc1cc(-n2c(C)cc(C(=O)CCl)c2C)no1	42%	50µM*	nt	-6%	-22%
CN(C)c1ccc(NC(=O)COC(=O)Cn2nnc3ccccc32)cc1	-6%	40µM*	-36%	?	-27%
O=C(NC1CC1)c1ccc2nc(-c3ccco3)c(-c3ccco3)nc2c1	22µM*	nt	nt	nt	20µM*
COc1ccccc1-n1cnc2c(c1=O)c1nc3ccccc3nc1n2-c1ccc(C)c(C)c1	39%	-10%[59 µM]	56µM*	-2%	-30%
COc1ccccc1OCC(=O)N1CCCCCCC1	44%	nt	-2%	-3%	-10%
CN1C(C(=O)Nc2ccc(F)cc2F)=CC(c2cccs2)=NS1(=O)=O	53%	?	6%	-8%	-18%
O=C(COC(=O)[C@H](Cc1ccccc1)NC(=O)c1cccs1)Nc1c(Cl)cccc1Cl	24%	50µM*	-2%	5%	-17%
O=C(O)CCCN1C(=O)C(=O)/C(=C(/O)c2ccccc2)C1/C=C/c1ccccc1 (centres undefined)	2%	22%[0.501 µM]	?	2%	45µM*
CCc1ccc(NS(=O)(=O)c2ccc3[nH]cc(C(=O)NCc4ccc(C)cc4)c(=O)c3c2)cc1	20%	-7%[59 µM]	nt	nt	-20%
CCn1nc(-c2ccc(C)cc2)nc2c(=O)n(C)c(=O)nc1-2	25%[57 µM]	nt	nt	nt	-6%[57.1 µM]
O=C(CC1C(=O)NCCN1CC1CCCCC1)NCc1cc(F)ccc1F (centres undefined)	-13%	nt	-3%	7%	11µM*
SMILES	HP1b chromo inh	G9a inh	BAZ2B block	L3MBTL1 block	JMJD2A Tudor inh
CCn1ncc(Br)c1C(=O)Nc1ccccc1OC	27%	6%	9%	nt	56µM*
COc1cccc(N2CCN(C(=O)c3cc4c(s3)CCCCC4)CC2)c1	17%	11%[2.33 µM]	-16%	-15%	?
Cc1cc(Br)ccc1NC(=O)CSc1c2c(nc3ccccc13)CCC2	31%	0%[59 µM]	nt	nt	-9%
CCOc1cc(C(=O)Nc2cc3c(cc2N2CCCC2)n(C)c(=O)n3C)cc(OCC)c1OCC	32%	nt	89µM*	nt	-29%
COc1ccccc1C(=O)Nc1ccc2oc(-c3cccc4c(Br)cccc34)nc2c1	32%	-26%[59 µM]	-9%	nt	-10%
O=c1[nH]c2c(cc1CNCCN1CCOCC1)c(-c1cccc(F)c1)nn2-c1ccccc1	nt	1%	3%	-3%	nt
Nc1nc2ccccc2n1CCOc1ccc(Br)cc1	31%	nt	?	nt	-11%
COCCCn1c(SCC(=O)NCc2ccco2)nc2sc3c(c2c1=O)CCC3	15%	50µM*	-2%	-5%	-35%
CCN(CC)CCCNC(=O)c1ccc2nc(CCc3ccccc3)oc2c1	20%[57 µM]	-15%[59 µM]	3%	nt	-11%
CCOc1ccc(Nc2ncnc3c2nc2n3CCCCC2)cc1	29%	15%[59 µM]	-3%	nt	-5%
CC(C)(CNC(=O)c1ccc(-c2ccccc2Cl)o1)N1CCOCC1	16%	-5%	-1%	1%	-17%
O=C(NCCN1CCOCC1)C1CCN(Cc2ccccc2O)CC1	?	22µM*	45µM*	nt	1.4µM*
CC(CNC(=O)c1ccc2nc(Cc3ccccc3)oc2c1)c1ccccc1 (centres undefined)	8%[57 µM]	14%[59 µM]	1%	nt	-10%
COc1cccc(/C=N/N2CCN(C)CC2)c1	3%	-8%[59 µM]	-5%	12%	-26%
CCn1cnc2cc(NCc3ccncc3)ccc21	28%	?	-6%	nt	-13%
O=C(Nc1nccs1)C(Br)C(Br)c1ccccc1 (centres undefined)	14%	3.5µM*	-2%	nt	-30%
CCC(=O)Nc1ccc(C(=O)CSc2nc3ccc(C)cc3[nH]2)cc1	9%	28µM*	2%	-17%	-7%
O=C(c1cnccn1)N1CCC2(CC1)CCN(c1ncccn1)CC2	nt	-8%[12.7 µM]	nt	nt	nt
CN(C)CCNc1ccc2ncn3c4ccc(O)cc4c(=O)c1c23	9%	nt	nt	nt	?
CCCC(=O)OCc1cnc(C)c2oc(=O)c(C(=O)Nc3cccc(C(F)(F)F)c3)cc12	-9%	-3%[59 µM]	-35%	nt	-30%
COc1cc(OC)cc(C(=O)N2CC(=O)Nc3ccc(Cl)cc3C2c2ccccc2)c1 (centres undefined)	13%	-31%[59 µM]	-8%	nt	-11%
O=C(O)CSCC(=O)Nc1ccc(-c2nc3ccccc3s2)cc1	9%	45µM*	-1%	-5%	-30%
COc1ccc(N2CCN(C(=O)COC(=O)Cc3cccc(OC)c3)CC2)cc1	-16%	40µM*	-27%	?	-35%
CC(CCc1ccccc1)N1CCN(Cc2ccccc2)CC1 (centres undefined)	45µM*	11µM*	50µM*	3%	2.2µM*
Cc1[nH]c2c(ccc3cccnc32)c1C	?	-33%[12.7 µM]	35µM*	-22%	45µM*

Assay outcomes: PubChem, National Center for Advancing Translational Sciences (NCATS)
